Only some compounds are listed: those with a hit (about 3.7% of all), similar ones and a draw of the others.
Tau ThT inhib: tau fibrillization inhibition (ThT binding); recombinant tau K18 P301L, heparin-induced fibrillization, ThT fluorescence; Potency, µM (doses to about 57.4 µM), for the others: at the highest dose activity, negative = inhibition, usual class: inhibitors; AID 1460; 2.1% of 270,000 active; further: on the % scale 0 is the no-effect control and ±100 the full control effect; nearly all actives have a fitted effect of over 55% in size
Target sequence (P10636 561-689 P618L limits assumed): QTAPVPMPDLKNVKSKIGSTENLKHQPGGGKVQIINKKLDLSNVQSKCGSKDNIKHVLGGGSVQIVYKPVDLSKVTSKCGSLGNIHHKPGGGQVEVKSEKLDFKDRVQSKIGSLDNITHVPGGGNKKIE
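ThT emission at 510 nm, taken 1 hr after adding 30 uM dye, quantifies aggregates formed when 20 uM heparin acts on human tau K18 P301L for 6 hr at 37 C.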
HTT cytoprotect: Huntington cell model cytoprotection by ATP luminescence; AID 1471; Potency, µM (series often up to 56.4 µM), for inactives: cytoprotection (ATP increase), actives largely listed as activators; PC12 HTT-Q103 induced, cytoprotection, ATP luminescence, 40 h; 0.14% of 230,000 active; further: % of control where 0% means no effect; nearly all actives have a fitted effect of over 45% in size
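Rat PC12, Q103 Htt exon1-GFP fusion, ecdysone promoter; tebufenozide inducer 100 nM final; compound titration; qHTS, 1500 cells/well; ATPlite luminescent read.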
Tau fibril FP: inhibitors of human tau fibril formation; 0.39% of 280,000 active; K18 P301L tau heparin fibrillization, Alexa594 FP, 6 h; P10636; Potency, µM (top dose mostly 57.7 µM), for the others: at the top dose activity, negative = inhibition, usual class: inhibitors; further: on the % scale 0 is the no-effect control and ±100 the full control effect; nearly all actives have a fitted effect of over 55% in size
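Compound effects on tau fibrillization are measured by Alexa 594 fluorescence polarization (ex 555, em 632 nm). K18 P301L tau is used at 15 uM with 0.24 uM labeled tracer, and 20 uM heparin induces aggregation over 6 hr at 37 C.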
HttQ103 aggreg: inhibitors of mutant huntingtin aggregate formation in PC12 cells | PC12 HttQ103-GFP aggregates, Acumen cytometry, 40 h | Potency, µM (doses to about 46.1 µM), inactives show at the top dose activity change, negative = inhibition, most hits filed as inhibitors | 1.1% of 220,000 active; further: on the % scale 0 is the no-effect control and ±100 the full control effect; nearly all actives have a fitted effect of over 60% in size
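Inducible Q103 Huntingtin exon 1–GFP PC12 line, 1500 cells/well in phenol red free DMEM with 5% equine and 5% calf serum. Tebufenozide 100 nM induced expression; compounds titrated; aggregates quantified by cytometry.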
Tau fluor cs: counter-screen for tau fibril formation inhibitors | tau K18 P301L Alexa594 fluorescence, heparin fibrillization | Potency, µM (titrated, usually from 57.7 µM), without a hit: at the top dose activity change, negative = decrease | 0.93% of 280,000 active; further: on the % scale 0 is the no-effect control and ±100 the full control effect; nearly all actives have a fitted effect of over 55% in size
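Human tau K18 P301L (15 uM unlabeled, 0.24 uM Alexa 594-labeled) in 100 mM sodium acetate pH 7 with 20 uM heparin, 6 hr at 37 C. ThT 30 uM added, 1 hr ambient; Alexa 594 FP and total fluorescence read at 555/632 nm.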
* hit, by the source's call; ? = inconclusive; nt = no result shown; [ ] = remark or other dose. The call rests on the fitted dose curve; in most records, active means well fitted curve in the direction sought with a large enough effect; inconclusive means small, poorly fitted or top-dose-only effect, or another doubt; inactive means no such curve, though single readings can be large; an effect the other way counts as inactive or inconclusive. Potency means the concentration at half of the fitted maximal effect.

SMILES	Tau ThT inhib	HTT cytoprotect	Tau fibril FP	HttQ103 aggreg	Tau fluor cs
Cc1nc(N)sc1-c1csc(Nc2ccccc2)n1	11µM*	-14%	?	7%	25µM*[quencher]
CC(C)C12CC[C@@]3(CC[C@H]4[C@@](C)(CCC[C@]4(C)C(=O)O)[C@@H]3C1)[C@@H](CN)C2	nt	-12%[10 µM]	nt	nt	nt
CC[n+]1c(C=C2C=C(C)OC(C)=C2)sc2ccccc21	25µM*	-97%	1%	4µM*	2%
Cc1ccc(/C=C2/NC(=O)N(Cc3ccccc3)C2=O)o1	32µM*	nt	?	26%	-21%
CC(C)c1cc(C(=O)N/N=C/c2c[nH]c3ccccc23)n[nH]1	nt	15%[10 µM]	7%	-10%[9.22 µM]	-16%
Cc1nc(NC(N)=S)sc1C(=O)Nc1ccccc1	-8%	-64%[10 µM]	0%	?	-8%
S=c1[nH]nc(-c2cc(-c3ccco3)[nH]n2)n1-c1ccccc1Cl	20µM*	3%	?	14%	?
Cc1cn2c(=O)c(S(=O)(=O)NCCc3ccccc3)c(C)nc2s1	-2%	nt	2%	nt	-1%
Cc1ccccc1N(CC(=O)N/N=C/c1cc(C)n(-c2ccccc2C)c1C)S(C)(=O)=O	-7%	-6%	4%	18µM*	-29%
Cc1[nH]nc(-c2ccc(O)cc2O)c1-c1ccc(Cl)cc1	-16%	7%[0.074 µM]	?	?	22µM*[quencher]
Cc1cccc(Cl)c1NC[C@H](O)CN1CCN(C)CC1	nt	0%[10 µM]	nt	nt	nt
Oc1ccc(N=Cc2ccc(OCc3ccccc3)cc2)cc1	4µM*	-12%[10 µM]	13µM*	-11%[9.22 µM]	?
COc1cccc(N2CCN(c3ncnc4c3[nH]c3ccc(F)cc34)CC2C)c1 (stereo unspecified)	?	-126%	?	6.3µM*	18µM*[quencher]
O=C(N/N=C/c1cn(Cc2ccccc2)c2ccccc12)c1ccncc1	?	-34%	14%	-32%	25µM*[quencher]
COc1ccc(N=Nc2c(N)n[nH]c2N)cc1	14µM*	3%[10 µM]	1%	9%[9.22 µM]	-29%
COc1ccc2cc(/C=C3\SC(=S)NC3=O)c(N3CCOCC3)nc2c1	16µM*	0%[10 µM]	4%	?	-24%
COc1ccc(Nc2c([N+](=O)[O-])ccc3c2=NC2(CCCCC2)N=3)cc1	16µM*	-17%	?	17%	?
COc1ccccc1-c1cn[nH]c1-c1ccc(OCc2ccc(F)cc2)cc1O	-10%	27%[10 µM]	?	7%[9.22 µM]	10µM*[quencher]
COC(=O)CSC1=C(C#N)C(c2ccc(C)o2)CC(=O)N1 (stereo unspecified)	-6%	11%[10 µM]	6%	-2%[9.22 µM]	1%
COc1cc(N)c(Cl)cc1C(=O)N[C@H]1CCN(CCCOc2ccc(F)cc2)C[C@@H]1OC	-17%	-4%	4%	nt	-18%
O=C(CN1CCOCC1)Nc1cccc(Br)c1	-1%	10%	7%	3.2µM*	7%
CCCCCCOC(=O)C[N+](C)(C)CCOC1CC2CCC1(C)C2(C)C (stereo unspecified)	?	-67%[10 µM]	3%	6.3µM*	-20%
O=C(O)CCCC/C=C\C[C@@H](O)/C=C/C=C/C=C\[C@@H](O)CCCC(=O)O	-2%	-18%	1%	nt	0%
COc1ccc(-c2nc3ccc(NS(=O)(=O)c4ccc(C)cc4)cc3o2)cc1	6%	nt	-14%	nt	16µM*[quencher]
Cc1ccc2c(CC(=O)N(Cc3ccc(Cl)cc3)Cc3ccco3)coc2c1	?	nt	-6%	nt	-23%
SMILES	Tau ThT inhib	HTT cytoprotect	Tau fibril FP	HttQ103 aggreg	Tau fluor cs
CCOC(=O)c1cccc(NC(=O)N2Cc3ccccc3Oc3ncccc32)c1	1%	nt	0%	nt	-15%
O=S(=O)(c1ccc(NC(=S)Nc2ccccc2)cc1)N1CCOCC1	-2%	nt	-5%	10%	-5%
COc1ccc(C2CC(=O)N3CN(C4CCCCC4)CSC3=C2C#N)c(OC)c1 (stereo unspecified)	25µM*	nt	?	nt	-22%
CCCC(=O)C1=C(O)C(C(=O)OC)C(C)(C)CC1=Nc1cccc2ccccc12 (stereo unspecified)	-17%	3%[1.9 µM]	-6%	11µM*	-14%
Cc1ccc(CNC(=O)Nc2ccc3c(c2)N(C)C(=O)CS3)cc1	-2%	-37%	6%	1%	?
Cc1ccc(N=Nc2c(=O)[nH]n3c(C)cc(C)nc23)cc1	20µM*	8%	-5%	-9%	-12%
COc1ccc(-c2cn[nH]c2-c2ccc(OCc3ccc(F)cc3)cc2O)cc1OC	-15%	32%[10 µM]	?	22%[9.22 µM]	8.9µM*[quencher]
COc1ccc2c(c1)c1ccc3c(c1n2C)C(=O)C=CC3=O	5µM*	-16%[10 µM]	16µM*	-20%[9.22 µM]	3.5µM*[quencher]
COc1ccc(NCc2cc3ccccc3[nH]c2=O)cc1	?	-13%	-2%	0%	-14%
O=C(O)c1ccc(/C=N\N=C2c3ccccc3-c3ccccc32)cc1	nt	-8%[10 µM]	nt	nt	nt
O=C(O)c1cc(Cl)cc(Cc2cc(Cl)cc(C(=O)O)c2O)c1O	nt	-12%[10 µM]	nt	nt	nt
Cc1ccc(NC(=O)Nc2ccc3c(c2)N(C)C(=O)CS3)cc1C	8%	6%	2%	12%	1%
COc1ccc(NC(=O)CCc2nc3c(C)nn(-c4ccc(C)cc4)c3n(C)c2=O)c(OC)c1	3%	nt	3%	nt	9%
COc1ccc(C(=O)c2ccc(N3CCN(C(=O)c4ccc(F)cc4)CC3)c(F)c2)cc1Br	?	-49%	?	13µM*	?
COc1ccccc1C1CC(=O)NC(C)=C1C(=O)OCC(C)C (stereo unspecified)	-4%	-11%	5%	-4%	-1%
CC(=O)CSc1nsc(SCC(C)=O)c1C#N	16µM*	19%[10 µM]	?	-12%	-28%
CC(=O)[C@]1(O)Cc2c(O)c3c(c(O)c2[C@@H](O[C@H]2C[C@H](N)[C@H](O)[C@H](C)O2)C1)C(=O)c1c(O)cccc1C3=O	4.5µM*	-35%	25µM*	0.63µM*	?
C(=N\NC1=Nc2cccc3cccc1c23)/c1ccccn1	2.8µM*	-71%[10 µM]	4%	?	?
Cc1cccc(C)c1NC(=O)C(NC=O)c1ccc(Cl)cc1 (stereo unspecified)	-1%	-3%[10 µM]	5%	-18%	-1%
Cn1c(=O)c2c(nc(C(=N)SCC(=O)O)n2C)n(C)c1=O	nt	-10%[10 µM]	nt	nt	nt
COC(=O)[C@H]1[C@H]2C[C@@H]3c4[nH]c5ccccc5c4CCN3C[C@H]2C[C@@H](OC(=O)c2cc(OC)c(OC)c(OC)c2)[C@@H]1OC	nt	-97%	nt	-20%	nt
CCOCc1cc(CN2CCN(c3ccccc3OC)CC2)c(O)c2ncccc12	?	nt	6%	nt	-25%
COc1ccccc1-c1cn[nH]c1-c1ccc(OCc2ccc([N+](=O)[O-])cc2)cc1O	4%	7%[10 µM]	?	-11%[9.22 µM]	-24%
CCCC(=O)OCCNc1cc(SCc2ccco2)c2nonc2c1[N+](=O)[O-]	4µM*	1%[10 µM]	?	-7%	4.5µM*[quencher]
CCc1ccccc1NC(=O)Cn1c(C(=O)OC)cc2oc(C)cc21	?	nt	3%	nt	9%
CC(C)c1ccc(-n2cccc2/C=C2/C(=N)N3C=CSC3=NC2=O)cc1	?	11%[10 µM]	3%	-5%	-26%
NC(=O)C/C=C\CC(N)=O	nt	4%[10 µM]	nt	nt	nt
N#CC(C#N)=c1ccc2c(c1)NC1(CCCCC1)N=2	14µM*	?	25µM*	?	?
Cc1cc(C)c(C#N)c(SCC(=O)Nc2ccccc2C)n1	-1%	-5%[10 µM]	-9%	-10%[9.22 µM]	0%

High-throughput results: PubChem, National Center for Advancing Translational Sciences (NCATS)
